From PubChem
Wee1 stabilizer: human Wee1 degradation inhibition, primary screen; HeLa Luc-Wee1K328M stability, luciferase luminescence; 100% = proteasome inhibitor MG132 effect; reporter increase, % at 5 µM; actives 1.2% (n = 220,000); AID 1321;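 active = activation above the mean of all tested compounds plus 3 SD, set per screening run, cut at about 8.8% in these data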;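 note: cells exposed to compound for 20 h before luminescence read; 0% = DMSO alone and 100% = MG132 at 30 µM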
Furin inh: human furin inhibition; purified furin, fluorogenic substrate cleavage; inhibition, % at 20 µM or 30 µM; actives 0.061% (n = 220,000); AID 463115; in the data active = inhibition above about 25%
EP2 antag: blocks the human prostaglandin E2 receptor EP2. actives 0.52% (n = 260,000). C6 glioma cells expressing human EP2, cAMP TR-FRET; cells stimulated with saturating PGE2. inhibition, % at 25 µM. AID 1422;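 active = percent inhibition above 40 after rounding to a whole number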;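 note: rat C6 glioma host cells with rolipram phosphodiesterase inhibitor present; the protocol text gives 20 µM as final concentration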
EP2 mod: EP2 receptor (human) modulation; induction, % at 25 µM; P43116; AID 940; actives 0.83% (n = 260,000); EP2-expressing cells, cAMP HTRF FRET, PGE2 co-stimulation;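 active = compounds whose cAMP rise, as percent of the full-agonist control response, exceeds 60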;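 note: rat C6 glioma line stably carrying human EP2 under a CMV promoter; the protocol text gives 20 µM as final concentration; 100% = response of wells given 1 µM PGE2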
p47phox inh: p47phox (human) inhibition. p47phox/p22phox peptide binding, fluorescence polarization, 2 h. inhibition, % at 24.7 µM. actives 0.53% (n = 220,000);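 active = inhibition above about 30%, limit read from the data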;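 note: 0% = p47phox with labelled peptide and 100% = labelled peptide alone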
Target sequence (P14598 whole entry, looked up): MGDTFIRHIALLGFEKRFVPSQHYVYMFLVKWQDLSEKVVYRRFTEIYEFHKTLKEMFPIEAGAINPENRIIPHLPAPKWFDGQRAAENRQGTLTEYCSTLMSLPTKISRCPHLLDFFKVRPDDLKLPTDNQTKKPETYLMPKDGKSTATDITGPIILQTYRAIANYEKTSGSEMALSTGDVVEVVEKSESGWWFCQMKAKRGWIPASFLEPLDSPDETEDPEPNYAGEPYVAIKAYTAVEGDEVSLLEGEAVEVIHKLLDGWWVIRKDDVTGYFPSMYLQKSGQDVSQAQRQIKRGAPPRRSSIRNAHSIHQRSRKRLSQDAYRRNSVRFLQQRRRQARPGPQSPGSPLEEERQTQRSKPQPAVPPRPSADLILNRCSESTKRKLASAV
HSV augment: HSV replication enhancement | HSV replication augmentation in cells, fold increase | actives 0.005% (n = 220,000) | maximum fold increase; in the data active = maximum fold increase above about 1.5; tested in PC3 cells
EP2 cAMP induct: EP2 receptor cAMP induction, counter-screens negative; actives 47% (n = 1,300); calls only at 20 µM (by protocol); AID 1080; shares compounds with EP2 mod; C6 glioma EP2 cells, cAMP HTRF induction; plus low (about EC15) PGE2 agonist;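 active = cAMP induction above 50% in the main assay while under 30% in all four parallel counter assays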;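 note: rat C6 glioma cells stably expressing human EP2 receptor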
An asterisk follows results filed as active; ! = a repeat was not active. This is a sample that favours compounds with a hit; in the whole collection about 2.8% have one here.

Screening Cc1sc2ncnc(N(C)Cc3cccs3)c2c1C returned Wee1 stabilizer -0.4, Furin inh -21.7, EP2 antag 14.0, EP2 mod 52.0, p47phox inh -16.1, HSV augment inactive and EP2 cAMP induct active.
Cc1ccc(S(=O)(=O)N(C)C)cc1-n1c(SCC(=O)Nc2ccc(F)cc2)nc2ccccc2c1=O was read as Wee1 stabilizer 0.0, Furin inh -14.5, EP2 antag 12.1, EP2 mod 10.5, p47phox inh -16.5 and HSV augment inactive.
CC1CCN(C(=O)Cn2c(SCC(=O)c3ccccc3F)nc3ccccc32)CC1 was read as EP2 antag 10.5 and EP2 mod -23.4.
Screening C#CCOc1ccc(CN[C@@H]2CCC(=O)N[C@H]2c2cc(F)cc(F)c2)cc1OC returned EP2 antag 8.9 and EP2 mod -55.8.
S=c1[nH]nc(-c2ccc3ccccc3n2)n1Cc1ccccc1 was read as Wee1 stabilizer 0.5, Furin inh 1.3, EP2 antag 6.5, EP2 mod 74.1*, p47phox inh -12.3, HSV augment inactive and EP2 cAMP induct inactive.
Screening Cc1ccc2c(c1)CCCN2C(=O)c1c(C)noc1C returned Wee1 stabilizer -0.2, Furin inh -14.0, EP2 antag 8.0, EP2 mod 9.7, p47phox inh -0.7 and HSV augment inactive.
For O=C(CSc1nc(Cc2ccccc2)nc2ccccc12)c1ccc2c(c1)OCCO2 the results were Wee1 stabilizer 1.8, Furin inh -20.5, EP2 antag 4.8, EP2 mod 66.2*, p47phox inh -11.6, HSV augment inactive and EP2 cAMP induct active.
Screening Cc1noc(C)c1CSc1nc2sc3c(c2c(=O)n1C)CCCC3 returned Wee1 stabilizer 1.9, Furin inh -5.4, EP2 antag 6.3, EP2 mod 63.1*, p47phox inh -3.5, HSV augment inactive and EP2 cAMP induct inactive.
CN(Cc1cccs1)c1ncnc2sccc12 was read as Wee1 stabilizer -1.9, Furin inh 1.1, EP2 antag 12.2, EP2 mod -22.1, p47phox inh -6.6 and HSV augment inactive.
Cc1ccnc(NS(=O)(=O)c2cccs2)c1 was read as Wee1 stabilizer -0.8, Furin inh -28.0, EP2 antag 8.5, EP2 mod 82.8*, p47phox inh -10.0, HSV augment inactive and EP2 cAMP induct inactive.
For O=c1c2ccccc2n(Cc2ccc(Cl)cc2)c(=O)n1Cc1ccco1 the results were Wee1 stabilizer -3.9, Furin inh -11.4, EP2 antag 4.2, EP2 mod 50.8, p47phox inh -9.4, HSV augment inactive and EP2 cAMP induct active.
Screening CC(C)=CCC/C(C)=C/CC/C(C)=C/CSc1ccccc1C(=O)O returned EP2 antag 9.1, EP2 mod 73.4* and EP2 cAMP induct inactive.
For Cc1ccc2c(c1)N(Cc1cccc(Cl)c1)C(=O)c1cccnc1O2 the results were Wee1 stabilizer 2.3, Furin inh -10.6, EP2 antag 7.3, EP2 mod 71.0*, p47phox inh -8.4, HSV augment inactive and EP2 cAMP induct active.
`CCOC(=O)c1c(NC(=O)c2ccc(-n3cnnn3)cc2)sc2c1CCCC2` gave Wee1 stabilizer -2.4, Furin inh -21.7, EP2 antag 7.2, EP2 mod 57.7, p47phox inh -16.4, HSV augment inactive and EP2 cAMP induct active.
Screening CC1CCCC(C)N1C(=O)c1ccccc1Nc1ccc(SC(F)F)cc1 (centres undefined) returned Wee1 stabilizer 0.7, Furin inh -2.0, EP2 antag 2.8, EP2 mod 76.5*, p47phox inh -1.9, HSV augment inactive and EP2 cAMP induct inactive.
Screening CCOC(=O)c1c(NC(=O)c2cccnc2)sc(C)c1C returned Wee1 stabilizer 2.3, Furin inh -9.6, EP2 antag 13.4, EP2 mod 52.4, p47phox inh 0.4, HSV augment inactive and EP2 cAMP induct active.
For CN1CC(c2ccccn2)C2(SC(=S)N(Cc3ccccc3)C2=O)C12C(=O)Nc1ccccc12 (centres undefined) the results were Wee1 stabilizer -0.5, Furin inh -12.2, EP2 antag 6.9, EP2 mod 24.5, p47phox inh -16.6 and HSV augment inactive.
`CSc1n[nH]c2nc3c(c(=O)n12)C1(CCCCC1)Cc1ccccc1-3` gave Wee1 stabilizer -2.7, Furin inh -5.8, EP2 antag 15.6, EP2 mod -10.8, p47phox inh -7.5 and HSV augment inactive.
For Cc1cc(C(=O)NCCc2ccccc2)ccc1[N+](=O)[O-] the results were Wee1 stabilizer 1.3, Furin inh -22.4, EP2 antag 3.7, EP2 mod -4.8, p47phox inh -9.6 and HSV augment inactive.
For CCOC(=O)C1=C(N)OC2=C(C(=O)CC(C)(C)C2)C1c1ccc(CC)s1 (centres undefined) the results were Wee1 stabilizer -2.2, Furin inh -25.0, EP2 antag 15.3, EP2 mod 72.8*, p47phox inh -7.7 and EP2 cAMP induct active.
For COc1ccc2c(c1)c(=O)c(Br)c(C)n2Cc1ccccc1 the results were Wee1 stabilizer 1.5, Furin inh -18.8, EP2 antag -0.8, EP2 mod 68.2*, p47phox inh -6.5, HSV augment inactive and EP2 cAMP induct active.
Screening CC(C)(C)N(Cc1ccccc1)C(=O)c1ccc(Br)o1 returned Wee1 stabilizer 0.8, Furin inh -17.8, EP2 antag 4.9, EP2 mod 62.6*, p47phox inh 7.2, HSV augment inactive and EP2 cAMP induct inactive.
`[N-]=[N+]=Nc1ccc(C(=O)CSC[C@H](NC(=O)CC[C@H](N)C(=O)O)C(=O)NCC(=O)O)cc1` gave EP2 antag 10.5, EP2 mod 81.7* and EP2 cAMP induct active.
O=C(CN1CCCCCC1)Nc1ccccc1Oc1ccccc1 was read as Wee1 stabilizer -0.3, Furin inh -28.2, EP2 antag 9.1, EP2 mod 70.0*, p47phox inh -16.3, HSV augment inactive and EP2 cAMP induct active.
CC1CC(C)(C)N2C(=O)C3(Nc4ccccc4S3)c3cccc1c32 (centres undefined) was read as Wee1 stabilizer 0.5, Furin inh -13.1, EP2 antag 4.9, EP2 mod 57.7, p47phox inh -12.3 and HSV augment inactive.
O=C(CN1CCCC1c1nc(-c2ccc(F)cc2)n[nH]1)N1CCCC1 (centres undefined) was read as EP2 antag 10.8 and EP2 mod -3.3.
`Cc1cc2c(o1)c1cnn(CC(=O)NCc3nc4ccccc4n3C)c(=O)c1n2C(C)C` gave EP2 mod 6.3.
Screening CCOC(=O)c1c(NC(=O)c2ccoc2C)sc(C(=O)N(C)C)c1C returned Wee1 stabilizer -3.2, Furin inh -8.4, EP2 antag 13.2, EP2 mod 53.9, p47phox inh -5.1, HSV augment inactive and EP2 cAMP induct inactive.
